TTR transcr act: increases transthyretin transcription | SH-SY5Y TTR promoter Gaussia luciferase, luminescence; 100% = recombinant luciferase protein wells | activation, % at 16.7 µM | AID 1117267 | 92,000 compounds, 1.3% hits;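 active = activation above the mean of all tested compounds plus 3 SD, cut at about 9.5% in these data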;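 also: cells exposed to compounds for one day before reading; 0% = median of all test compound wells on the plate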
TTR inh HuH7: decreases TTR transcription in HuH7 cells in activator counter-screen; shares compounds with TTR transcr act; HuH7 TTR promoter-Gaussia luciferase reporter, luminescence; inhibition, % at 16.7 µM; 1,100 compounds, 4% hits;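 active = average inhibition above the solvent-only control wells' mean plus 3 SD, cut at about 15% in these data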;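 also: 0% = cells with DMSO only and 100% = cells with inhibitor control FD; inhibitors lower well luminescence so higher value means more inhibition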
TTR act confirm: human TTR transcription activation, confirmation | 1,100 tested, under 10 active | AID 1117280 | shares compounds with TTR transcr act | SHSY5Y TTR promoter Gaussia luciferase, luminescence; 100% = purified Lucia enzyme wells, no cells | activation, % at 16.7 µM;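 active = mean activation above a set limit taken from the earlier primary screen, cut at about 11% in these data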;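 also: 0% = DMSO-treated cells and 100% = recombinant Lucia luciferase without cells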
The depositor's hits bear a star. Shown is part of a subset that was picked to be rich in hits.

SMILES | TTR transcr act | others
O=C(NCCN1CCC2(CC1)C(=O)NCN2c1cccc(F)c1)c1ccc2ccccc2c1 | -5
NC(Cc1ccccc1)[P+](=O)O (stereo not given) | 6
COCCOC(=O)C1=C(N)OC(C)=C(C(=O)OC)C12C(=O)Nc1ccccc12 (stereo not given) | 1
Brc1ccc2c(c1)CN(CC1CCCCC1)Cc1cnnn1-2 | 27* | TTR inh HuH7=-8;TTR act confirm=0
COC(=O)C(Cc1ccc(N(CCCl)CCCl)cc1)N=Cc1ccccc1O (stereo not given) | 1
CN1CCN(c2nc([N+](=O)[O-])nn2C)CC1 | 1
COC(=O)C1=Nc2ccccc2/C1=C\c1c(O)n(C)c(=O)n(C)c1=O | 0
CC(=O)C1CCC2C3CCC4CC(O)CCC4(C)C3C(=O)CC12C (stereo not given) | 12* | TTR inh HuH7=-7;TTR act confirm=-1
CCn1c(C)cc(/C=C2\C(=O)NC(=O)N(c3ccccc3C)C2=O)c1C | 1
CCCC(=O)NC1=C(N2CC2)C(=O)C(NC(=O)CCC)=C(N2CC2)C1=O | 11* | TTR inh HuH7=53*;TTR act confirm=-3
CC(NC(=O)OC1CC2CCC1(C)C2(C)C)P(=O)(Oc1ccccc1)Oc1ccccc1 (stereo not given) | 5
O=C(N/N=C/c1c(O)n(-c2ccccc2)c(=O)[nH]c1=O)c1ccncc1 | 13* | TTR inh HuH7=0;TTR act confirm=0
CCn1c(O)c(/C=N/NC(=O)c2ccccc2)c(=O)[nH]c1=S | 8
Cc1ccc(-n2c(C)cc(/C=C3/C(=O)NC(=O)N(C)C3=O)c2C)cc1 | 1
S=P(Nn1cnnc1)(c1ccccc1)c1ccccc1 | -1
O=c1[nH]c(=O)n(Cc2ccccc2Cl)c(O)c1/C=C1/C=CC=N1 | -2
O=S(=O)(c1ccc(Cl)cc1)N1Cc2cc(Br)ccc2-n2nncc2C1 | 0
CC1c2ccccc2-n2nncc2CN1CC1CCCCC1 (stereo not given) | 1
CCOC1=C(N2CC2)C(=O)C(OCC)=C(N2CC2)C1=O | -1
CC12CCC3c4ccc(OC(=O)N(CCCl)CCCl)cc4CCC3C1CCC2O (stereo not given) | 0
COc1cccc2cc(-c3cc(=O)oc4ccc(OC(=O)N(C)C)cc34)oc12 | 2
O=C(NC(CCC(O)CO)P(=O)(Oc1ccccc1)Oc1ccccc1)OCc1ccccc1 (stereo not given) | -1
CCCCn1c(O)c(C(=O)/C=C/c2ccc3c(c2)OCO3)c(=O)[nH]c1=O | 21* | TTR inh HuH7=15*;TTR act confirm=1
COc1ccc(N2C(=O)/C(=C/c3cc(C)n(-c4ccc(C)cn4)c3C)C(=O)NC2=S)c(OC)c1 | 11* | TTR inh HuH7=-1;TTR act confirm=-1
COc1ccc(Cn2c(O)c(/C=N/NC(=O)c3ccccc3)c(=O)[nH]c2=O)cc1 | 0
SMILES | TTR transcr act | others
C=CCn1c(O)c(/C=N/NC(=O)CCCC)c(=O)[nH]c1=S | 2
O=C(Nc1ccc(Cl)c(Cl)c1)c1ccco1 | -2
CCn1c(O)c(/C=N/N2CCOCC2)c(=O)n(CC)c1=S | 1
C[C@]12CC[C@H](O)CC1C(=O)CC1C2CC[C@@]2(C)C1CC[C@@H]2O (stereo not given in full) | 0
Cc1cccc(-n2c(C)nc3ccc(Cl)cc3c2=O)c1 | 1
Cc1ccc(CC(=O)N2CCN(Cc3ccccc3)CC2)cc1 | -1
COc1cccc(C2(O)CCN(Cc3ccncc3)CC2)c1 | 1
CN1C(=O)C(Cc2ccccc2)C(=O)N(C)C1=O | 0
CC(=O)C1CCC2C3CC(O)C4CC(O)CCC4(C)C3CCC12C (stereo not given) | -2
CCN1CCN(c2nc([N+](=O)[O-])nn2C)CC1 | 14* | TTR inh HuH7=-4;TTR act confirm=0
NC(Cc1ccccc1Cl)c1nn[nH]n1 (stereo not given) | 0
O=C(NC12CC3CC(CC(C3)C1)C2)OC1CN2CCC1CC2 (stereo not given) | 13* | TTR inh HuH7=-15;TTR act confirm=0
C=C1[C@@H](C)C2[C@H](Cc3ccccc3)NC(=O)[C@]23[C@H](OC(C)=O)/C=C/[C@@](C)(O)C(=O)[C@@H](C)C/C=C/[C@H]3[C@@H]1O (stereo not given in full) | 2
CN1C(=O)NC(=O)C(N=Nc2ccc(Cl)cc2)C1=O (stereo not given) | -1
NS(=O)(=O)OC(CCc1ccccc1)C(Cl)(Cl)Cl (stereo not given) | -2
Cn1c(O)c(/C=C2\N=c3ccccc3=C2CCNC(=S)NC2CC2)c(=O)n(C)c1=O | 13* | TTR inh HuH7=17*;TTR act confirm=0
O=C(c1ccc(Cl)cc1)C1CCCN(Cc2ccc3nonc3c2)C1 (stereo not given) | 0
CN(C)CC1CSCCC1(O)c1ccccc1Cl (stereo not given) | 2
O=c1c2ccccc2[nH]c(=S)n1-c1ccc2c(c1)OCCO2 | 2
O=c1[nH]c(=S)n(-c2ccc(Cl)cc2)c(O)c1C=Nc1ccc(N2CCOCC2)cc1 | -2
